Here are results for 11 compounds from ChEMBL document CHEMBL3988442, “University of Dundee, Small-Polar-MMV Screening Library” (2021).

What all share (parameters): scale not given: direction of the effect not stated beside the values
The target in experiment [1] is Protein translocase subunit SecA (Escherichia coli (strain K12)) (UniProt P10408). Description: Assay to Identify E. coli SecA ATPase Inhibitors. The format is functional. The following applies: 30 µM.
Experiment [2] addresses T1, Ubiquitin-activating enzyme e1, putative (Leishmania donovani (strain BPK282A1)) (UniProt E9BSI1).
T1 sequence (whole entry): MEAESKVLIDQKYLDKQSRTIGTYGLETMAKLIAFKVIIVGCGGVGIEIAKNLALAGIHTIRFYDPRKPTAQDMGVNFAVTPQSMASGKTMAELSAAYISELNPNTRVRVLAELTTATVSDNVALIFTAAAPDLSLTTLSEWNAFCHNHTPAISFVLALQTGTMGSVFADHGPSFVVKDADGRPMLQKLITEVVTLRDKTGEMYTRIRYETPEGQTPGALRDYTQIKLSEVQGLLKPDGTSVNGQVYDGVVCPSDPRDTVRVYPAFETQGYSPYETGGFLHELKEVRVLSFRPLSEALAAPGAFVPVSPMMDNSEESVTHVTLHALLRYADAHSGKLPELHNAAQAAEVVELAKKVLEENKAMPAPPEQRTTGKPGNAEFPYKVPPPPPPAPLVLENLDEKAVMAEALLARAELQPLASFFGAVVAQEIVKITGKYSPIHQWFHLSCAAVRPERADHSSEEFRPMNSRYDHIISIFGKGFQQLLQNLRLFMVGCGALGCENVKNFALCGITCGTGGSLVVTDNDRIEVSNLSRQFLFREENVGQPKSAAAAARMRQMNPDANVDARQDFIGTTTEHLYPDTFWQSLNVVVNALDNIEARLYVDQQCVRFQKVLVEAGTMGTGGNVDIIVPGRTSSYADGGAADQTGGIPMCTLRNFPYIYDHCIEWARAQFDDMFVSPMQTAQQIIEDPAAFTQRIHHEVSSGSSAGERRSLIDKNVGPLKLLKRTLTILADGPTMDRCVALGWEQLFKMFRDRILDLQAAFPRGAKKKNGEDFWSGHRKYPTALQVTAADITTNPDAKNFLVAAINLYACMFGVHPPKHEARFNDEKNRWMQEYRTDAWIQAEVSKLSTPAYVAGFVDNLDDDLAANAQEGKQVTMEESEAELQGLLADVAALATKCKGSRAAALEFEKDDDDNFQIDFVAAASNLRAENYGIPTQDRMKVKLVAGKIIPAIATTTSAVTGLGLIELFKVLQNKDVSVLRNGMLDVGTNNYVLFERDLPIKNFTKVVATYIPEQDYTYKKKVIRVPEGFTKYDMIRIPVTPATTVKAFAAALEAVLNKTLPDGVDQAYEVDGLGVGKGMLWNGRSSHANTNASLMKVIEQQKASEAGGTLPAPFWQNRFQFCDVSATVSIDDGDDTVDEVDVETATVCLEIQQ
Description: Leishmania donovani Ubiquitin Activating Enzyme (LdE1). The class given is functional. The following applies: 30 µM.

The target in experiment [3] is AMP-activated protein kinase, AMPK (Homo sapiens) (UniProt P54646+O43741+P54619+Q9UGJ0+Q9Y478+Q13131+Q9UGI9). Description: AMP-dependent Kinase enzyme assay. An in vitro enzyme assay that detects ADP turnover that is directly proportional to AMPK activity. This uses naive AMPK that is activated during the assay with MK-8722. The format is functional. To be noted: 30 µM.

Experiment [4] has as its target Sialic acid-binding Ig-like lectin 9 (Homo sapiens) (UniProt Q9Y336). Description: Hs-Siglec9 ALPHAscreen SOP 20170721. To be noted: 10 µM. Background: Bead proximity is the source of the signal in Alpha formats.
For another experiment, the system named is Trypanosoma cruzi. Description: Trypanosoma cruzi phosphomannomutase and mannose-1-phosphate guanylyltransferase assay. The format is functional. The following applies: 10 µM.
For experiment [5], the target named is T2, Arginase-2, mitochondrial (Homo sapiens) (UniProt P78540).
T2 sequence (whole entry): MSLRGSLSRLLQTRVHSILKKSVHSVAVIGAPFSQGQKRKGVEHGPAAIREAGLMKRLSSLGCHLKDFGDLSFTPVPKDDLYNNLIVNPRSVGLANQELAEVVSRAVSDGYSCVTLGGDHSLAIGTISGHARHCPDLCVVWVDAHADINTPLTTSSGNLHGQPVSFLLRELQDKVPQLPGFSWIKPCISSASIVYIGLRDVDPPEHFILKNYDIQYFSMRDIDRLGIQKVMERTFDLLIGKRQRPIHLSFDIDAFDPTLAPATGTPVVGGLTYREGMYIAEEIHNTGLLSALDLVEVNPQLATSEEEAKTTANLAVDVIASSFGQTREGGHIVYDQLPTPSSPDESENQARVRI
Briefly: in vitro enzyme assay to detect the production of urea directly proportional to the activity of Arginase II. Note: in the data most compounds retested in dose-response had high values. The class given is functional. To be noted: 33.3 µM.

Experiment [6] concerns the target T3, Proteasome subunit beta (Trypanosoma cruzi) (UniProt O96673).
T3 sequence (whole entry): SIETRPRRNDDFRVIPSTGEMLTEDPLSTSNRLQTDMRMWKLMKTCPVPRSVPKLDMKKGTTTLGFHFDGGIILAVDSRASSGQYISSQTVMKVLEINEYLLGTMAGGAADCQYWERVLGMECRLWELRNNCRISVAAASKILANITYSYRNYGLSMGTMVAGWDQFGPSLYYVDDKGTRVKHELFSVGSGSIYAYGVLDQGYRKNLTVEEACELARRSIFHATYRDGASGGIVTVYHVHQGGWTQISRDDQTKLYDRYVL
Description: Trypanosoma cruzi proteasome chymotrypsin-like activity (TcProtChymo) assay. Note: in the data most compounds retested in dose-response had high values. The format is functional. To be noted: 9.37 µM.

The next experiment is filed under the species Homo sapiens. Briefly: To identify inhibition of the IFN signalling (Jak-Stat) pathway via expression of an eGFP reporter gene under the control of an IFN-stimulated response element (ISRE) containing MxA promoter. The class given is functional. To be noted: 30 µM.
Experiment [7] deals with T4, Tyrosyl-tRNA synthetase, putative (Trypanosoma cruzi (strain CL Brener)) (UniProt Q4DSP6).
T4 sequence (whole entry): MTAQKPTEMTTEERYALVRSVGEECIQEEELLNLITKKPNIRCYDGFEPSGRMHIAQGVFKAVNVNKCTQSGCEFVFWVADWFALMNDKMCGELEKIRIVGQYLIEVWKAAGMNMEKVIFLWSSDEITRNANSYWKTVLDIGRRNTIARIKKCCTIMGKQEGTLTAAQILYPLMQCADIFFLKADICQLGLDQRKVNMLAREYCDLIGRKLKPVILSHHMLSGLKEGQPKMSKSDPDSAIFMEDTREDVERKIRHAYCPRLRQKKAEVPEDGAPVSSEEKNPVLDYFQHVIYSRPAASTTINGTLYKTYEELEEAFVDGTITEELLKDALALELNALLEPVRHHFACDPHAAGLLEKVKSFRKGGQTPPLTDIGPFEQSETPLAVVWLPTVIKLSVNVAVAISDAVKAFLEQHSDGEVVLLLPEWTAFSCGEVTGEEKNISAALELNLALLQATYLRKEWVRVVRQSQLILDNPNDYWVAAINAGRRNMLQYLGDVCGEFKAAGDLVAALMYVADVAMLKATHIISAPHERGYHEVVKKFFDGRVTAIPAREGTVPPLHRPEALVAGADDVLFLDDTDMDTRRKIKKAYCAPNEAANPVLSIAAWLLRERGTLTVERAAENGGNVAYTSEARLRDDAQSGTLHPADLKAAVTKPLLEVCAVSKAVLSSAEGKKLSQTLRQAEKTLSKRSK
Description: Trypanosoma cruzi tyrosyl tRNA synthetase (TcYRS) _High Tyrosine SOP. Note: in the data most compounds retested in dose-response had high values. The class given is functional. The following applies: 30 µM.

The target of experiment [8] is T4, Tyrosyl-tRNA synthetase, putative (Trypanosoma cruzi (strain CL Brener)). Description: Trypanosoma cruzi tyrosyl tRNA synthetase (TcYRS) SOP. The following applies: 30 µM. The class given is functional.
Experiment [9] addresses Chromo domain-containing protein 1 (Saccharomyces cerevisiae (strain ATCC 204508 / S288c) (Baker's yeast)) (UniProt P32657). Description: ScCHD-1 Enzyme Inhibition Assay. Note: in the data most compounds retested in dose-response had high values. The format is functional. To be noted: 30 µM.

For some of these results: Results with a measured potency or affinity are listed apart.

Sequence of Sialic acid-binding Ig-like lectin 9 (Homo sapiens) (Q9Y336 whole entry): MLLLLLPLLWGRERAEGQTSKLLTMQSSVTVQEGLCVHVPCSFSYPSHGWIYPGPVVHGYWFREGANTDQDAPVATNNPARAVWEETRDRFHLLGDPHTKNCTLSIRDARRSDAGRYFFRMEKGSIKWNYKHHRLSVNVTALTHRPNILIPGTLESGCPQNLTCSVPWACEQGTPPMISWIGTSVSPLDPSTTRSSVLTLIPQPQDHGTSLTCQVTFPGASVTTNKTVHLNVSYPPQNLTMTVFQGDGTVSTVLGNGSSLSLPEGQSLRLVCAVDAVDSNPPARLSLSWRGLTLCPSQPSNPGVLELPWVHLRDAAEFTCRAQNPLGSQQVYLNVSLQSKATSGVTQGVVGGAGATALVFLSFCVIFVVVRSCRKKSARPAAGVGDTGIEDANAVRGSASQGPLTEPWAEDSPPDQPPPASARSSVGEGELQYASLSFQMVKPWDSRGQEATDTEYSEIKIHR
Sequence of Protein translocase subunit SecA (Escherichia coli (strain K12)) (P10408 whole entry): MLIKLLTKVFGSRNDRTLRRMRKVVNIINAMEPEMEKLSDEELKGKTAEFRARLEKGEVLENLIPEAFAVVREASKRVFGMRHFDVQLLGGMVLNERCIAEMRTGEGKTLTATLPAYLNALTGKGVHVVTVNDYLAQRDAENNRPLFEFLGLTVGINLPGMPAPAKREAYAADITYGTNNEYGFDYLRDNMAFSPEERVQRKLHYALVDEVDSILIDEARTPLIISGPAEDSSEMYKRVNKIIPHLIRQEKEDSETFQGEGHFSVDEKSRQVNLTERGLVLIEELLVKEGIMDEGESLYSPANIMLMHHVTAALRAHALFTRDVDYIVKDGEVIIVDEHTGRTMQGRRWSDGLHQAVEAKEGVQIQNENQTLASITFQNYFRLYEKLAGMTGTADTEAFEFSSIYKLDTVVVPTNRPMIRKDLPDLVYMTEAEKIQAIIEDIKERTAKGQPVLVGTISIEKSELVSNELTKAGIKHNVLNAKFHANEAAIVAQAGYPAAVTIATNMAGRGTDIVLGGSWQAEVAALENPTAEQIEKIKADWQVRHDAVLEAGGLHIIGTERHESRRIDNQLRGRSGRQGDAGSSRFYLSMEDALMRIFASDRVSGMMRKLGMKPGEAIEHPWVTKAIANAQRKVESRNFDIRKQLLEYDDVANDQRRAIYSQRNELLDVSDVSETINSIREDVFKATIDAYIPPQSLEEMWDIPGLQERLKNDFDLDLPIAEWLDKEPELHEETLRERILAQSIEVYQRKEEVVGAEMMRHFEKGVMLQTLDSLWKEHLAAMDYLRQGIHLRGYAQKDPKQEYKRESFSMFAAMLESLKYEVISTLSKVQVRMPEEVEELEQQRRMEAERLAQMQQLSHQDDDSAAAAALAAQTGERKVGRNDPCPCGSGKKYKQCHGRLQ
Sequence of Chromo domain-containing protein 1 (Saccharomyces cerevisiae (strain ATCC 204508 / S288c) (Baker's yeast)) (P32657 whole entry, the tested form may be a part): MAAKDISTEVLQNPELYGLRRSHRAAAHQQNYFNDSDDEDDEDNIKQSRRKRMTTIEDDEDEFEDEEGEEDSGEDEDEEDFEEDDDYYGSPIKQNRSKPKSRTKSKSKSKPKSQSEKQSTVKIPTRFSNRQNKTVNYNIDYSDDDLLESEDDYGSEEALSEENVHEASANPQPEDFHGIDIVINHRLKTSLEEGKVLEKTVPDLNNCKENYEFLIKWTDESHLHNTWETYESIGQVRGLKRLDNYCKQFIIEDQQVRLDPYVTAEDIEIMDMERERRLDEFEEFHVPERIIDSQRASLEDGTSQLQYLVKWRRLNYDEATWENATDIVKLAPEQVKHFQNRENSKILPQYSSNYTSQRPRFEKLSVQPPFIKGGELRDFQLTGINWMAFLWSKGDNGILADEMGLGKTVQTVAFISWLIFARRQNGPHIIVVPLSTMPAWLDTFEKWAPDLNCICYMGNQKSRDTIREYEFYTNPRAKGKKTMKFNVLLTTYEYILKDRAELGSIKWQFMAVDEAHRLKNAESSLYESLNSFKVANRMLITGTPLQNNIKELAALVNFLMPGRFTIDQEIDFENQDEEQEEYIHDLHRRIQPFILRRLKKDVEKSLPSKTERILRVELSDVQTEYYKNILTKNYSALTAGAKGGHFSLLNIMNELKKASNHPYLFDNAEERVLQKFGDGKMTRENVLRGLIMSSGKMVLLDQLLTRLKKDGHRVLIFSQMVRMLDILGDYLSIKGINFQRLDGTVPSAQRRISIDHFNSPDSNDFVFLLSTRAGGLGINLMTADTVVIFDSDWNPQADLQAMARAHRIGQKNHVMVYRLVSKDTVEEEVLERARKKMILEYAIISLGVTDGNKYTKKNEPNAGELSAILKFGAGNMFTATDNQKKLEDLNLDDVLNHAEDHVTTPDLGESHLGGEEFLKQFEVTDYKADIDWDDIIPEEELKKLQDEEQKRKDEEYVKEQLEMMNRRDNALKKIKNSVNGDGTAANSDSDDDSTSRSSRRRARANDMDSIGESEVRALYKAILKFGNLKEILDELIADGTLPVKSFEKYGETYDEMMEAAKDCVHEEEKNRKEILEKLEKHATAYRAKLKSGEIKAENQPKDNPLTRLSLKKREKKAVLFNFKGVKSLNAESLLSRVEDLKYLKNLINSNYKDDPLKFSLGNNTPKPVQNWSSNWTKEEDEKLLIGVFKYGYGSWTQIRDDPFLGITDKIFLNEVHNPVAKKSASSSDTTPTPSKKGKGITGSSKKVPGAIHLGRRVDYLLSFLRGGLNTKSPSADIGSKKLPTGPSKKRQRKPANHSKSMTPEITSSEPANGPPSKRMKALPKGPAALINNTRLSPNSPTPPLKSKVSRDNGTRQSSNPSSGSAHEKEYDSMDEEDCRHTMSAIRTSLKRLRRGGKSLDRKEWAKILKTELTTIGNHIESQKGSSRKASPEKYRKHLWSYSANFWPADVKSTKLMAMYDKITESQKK

With `CN(C)CCn1c(=O)oc2ccc(NC(=O)c3cc(Cl)c[nH]3)cc21`, the Percent Effect is -3.23% in experiment [1]; 2.67% in [2]; 0.098% in experiment [3]; 6.1% in experiment [4]; -3.41% in the experiment on Trypanosoma cruzi; 4.17% in experiment [5]. The Percent Effect in [6] was 13.6%; in the experiment filed under Homo sapiens, 10.7%; in experiment [7], 19.1%; in [8], 21%; in experiment [9], -7.97%.

`Cc1noc(C(C)C)c1C(=O)NS(=O)(=O)c1ccc2c(c1)OCCCO2`: the Percent Effect in [1] is -0.953%; in [2], 2.63%; in experiment [3], 4.57%; in experiment [4], 1.83%; with Trypanosoma cruzi it was 4.19%; in [5], -3.55%. Besides, the Percent Effect in experiment [6] is 6.23%; in the experiment filed under Homo sapiens, 24.3%; in experiment [7], 0%; in experiment [8], 5.2%; in [9], 15.4%.

Consider `COC(=O)c1ccc2ccn(CC3CCCO3)c(=O)c2c1` (stereo unspecified), for which the Percent Effect is -0.0971% in experiment [1]; 5.48% in [2]; -14.6% in experiment [3]; 5.25% in experiment [4]; 0.979% with Trypanosoma cruzi; 12.3% in [5]. For the same compound, the Percent Effect in experiment [6] was found to be 16.3%; in the experiment filed under Homo sapiens it was 6.29%; in experiment [7], 4.3%; in [8] it was 10%; in [9] it was 78.9%.

In the case of `Cc1nc(C)n(C2CCCN(C(=O)c3cc(C(N)=O)cs3)C2)n1` (stereo unspecified), the Percent Effect was -7.57% in experiment [1]; 13.9% in experiment [2]; 0.492% in [3]; -4% in experiment [4]; 0.718% in the experiment with Trypanosoma cruzi; 1.07% in experiment [5]. Besides, the Percent Effect in experiment [6] is 8.92%; in the experiment filed under Homo sapiens, -7.04%; in experiment [7], 2.08%; in [8], 12.7%; in experiment [9], -31.4%.

Take `CCOc1ccccc1OC1CCN(C(=O)c2cc[nH]n2)CC1`: the Percent Effect in experiment [1] is -5.63%; in experiment [2] it was 13.2%; in experiment [3] it was 8.96%; in experiment [4], -2.66%; with Trypanosoma cruzi, -4.13%; in experiment [5] it was 4.21%. Besides, the Percent Effect is 12.4% in experiment [6]; 26.7% in the experiment filed under Homo sapiens; 2.45% in [7]; 7.32% in experiment [8]; -7.55% in experiment [9].

Take `CN(C)S(=O)(=O)N1CCC(Oc2cnccn2)CC1`: the Percent Effect in experiment [1] is -5.97%; in [2] it was 13%; in [3], -2.04%; in experiment [4], 3.81%; in the experiment with Trypanosoma cruzi it was 1.28%; in experiment [5], -1.94%. Moreover, the Percent Effect in experiment [6] was 20.2%; in the experiment listed under Homo sapiens it was 6.27%; in experiment [7] it was 4.23%; in experiment [8], 14.1%; in experiment [9], -9.34%.

Take `CC(=O)Nc1cccc(C(=O)Nc2cnc3n2CCCC3)c1`: the Percent Effect in experiment [1] is -3.85%; in experiment [2], 4.17%; in experiment [3], -0.344%; in experiment [4] it was 0.164%; in the experiment with Trypanosoma cruzi it was -1.46%; in [5], 3.53%. The Percent Effect in experiment [6] is 6.14%; in the experiment filed under Homo sapiens, 17.5%; in experiment [7], 4.21%; in experiment [8], 5.13%; in experiment [9], -3.23%.

Regarding `CCN1CCC(NC(=O)CN2CCCCC2Cn2cc(C)cn2)CC1` (stereo unspecified), the Percent Effect in [1] is 3.6%; in experiment [2] it was 21.5%; in [3] it was 4.67%; in experiment [4], -0.101%; with Trypanosoma cruzi, -4.21%; in [5] it was -11.4%. The Percent Effect in [6] was 15.3%; in the experiment listed under Homo sapiens it was 14.9%; in [7] it was 1.04%; in experiment [8], -22.8%; in [9], -23.6%.

For `CN(C(=O)Cn1nc(-c2ccc(F)cc2)ccc1=O)C1CCS(=O)(=O)C1` (stereo unspecified), the Percent Effect in experiment [1] was -7.39%; in experiment [2] it was 10.5%; in experiment [3] it was 7.4%; in experiment [4], 10.6%; in the experiment on Trypanosoma cruzi, 1.85%; in experiment [5], -16.6%. For the same compound, the Percent Effect is 6.81% in [6]; -4.86% in the experiment filed under Homo sapiens; 3.19% in experiment [7]; 7.79% in experiment [8]; -3.65% in [9].

As to `CCc1csc(C2CCCN(C(=O)c3c[nH]c(C)n3)C2)n1` (stereo unspecified), the Percent Effect was -1.65% in experiment [1]; 7.79% in experiment [2]; -3.3% in experiment [3]; 1.9% in experiment [4]; 6.18% with Trypanosoma cruzi; -1.78% in experiment [5]. Moreover, the Percent Effect in [6] is -3.88%; in the experiment filed under Homo sapiens, -6.54%; in experiment [7], 2.91%; in [8] it was 12.2%; in experiment [9] it was -6.32%.

Regarding `O=C(NCCc1nnc2n1CCC2)NCC1(c2cccc(F)c2)CC1`, the Percent Effect in [1] was -7.67%; in experiment [2], -5.26%; in [3], 5.7%; in experiment [4], -1.62%; in the experiment with Trypanosoma cruzi, 2.43%; in [5], 0%. Besides, the Percent Effect is -1.44% in experiment [6]; -9.73% in the experiment listed under Homo sapiens; 2.13% in experiment [7]; 5.2% in experiment [8]; 1.42% in experiment [9].
